Test results taken from PubChem BioAssay (NCI).
The panel holds about 83,000 compounds, 20% with a hit somewhere; the sample as a whole holds those more often.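 Negative percent growth values reflect cell death: -40 means 40% of the cells present at the start died, and -100 means all died.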 A number with no mark means an inactive call. Active and inactive are the calls of the source. How the source made its calls: active means growth percent below 10; inactive means the rest.

What follows are compounds tested on U251 CNS (assay: NCI-60 one-dose screen, 48 h (100 = growth as untreated, 0 = no growth, -100 = all killed)). Conditions: 10 µM unless noted.
For `COc1cc(-c2ccc[nH]2)[nH]c1/C=C1\N=C(C)C(CC(=O)OCC(C)(C)C)=C1C`, the growth was -95.6% (active).
In the case of `N#Cc1c(-c2ccc(Br)cc2)nc2c(N=Nc3ccc(S(N)(=O)=O)cc3)c(N)nn2c1N`, the growth is reported as 41.3%.
Compound `O=[N+]([O-])c1ccccc1Nc1ccc2ccccc2c1` has a growth of 92.7%.
In the case of `c1ccc(Nc2nc3c(s2)CCc2c[nH]cc2-3)nc1`, the growth is reported as 89.6%.
`COc1ccc2cc(C(=O)N3CCC([C@@H](C)C(=O)NCc4ccc5c(c4)OCO5)CC3)[nH]c2c1` gave a growth of 23.6% [50 µM].
`Nc1cc(C(=O)O)cc(-n2c(O)c(C=C3N=c4ccccc4=N3)sc2=S)c1` showed a growth of 107%.
Compound `CC1(C)N=C(N)N=C(N)N1c1cc(Cl)ccc1Cl` has a growth of 80%.
With `CC/C(=C(\c1ccc(Cl)cc1)c1ccc(OCCN2CCCCC2)cc1)c1ccc(O)cc1` the growth was 0.575% (active).
`O=C1O[C@@H](c2ccccc2Cl)[C@@H]2c3cc4c(cc3CCN12)OCO4` showed a growth of 86%.
`C=CCn1cc(-c2nc3ccccc3s2)c2cc(-c3ccc4c5c(cccc35)C(=O)N(CCO)C4=O)ccc21` gave a growth of 97.2%.
Work on `CCOC(=O)C#Cc1c(C(=O)OCC)nnn1[C@@H]1O[C@H](COC)[C@@H](OC)[C@H]1OC` yielded a growth of 102%.
Work on `O=C(/C=C/c1ccccc1Cl)c1cccc(OCCCCOc2cccc(C(=O)/C=C/c3ccccc3Cl)c2)c1` yielded a growth of 90.3%.
`Nc1nc2ccccc2c2c(=O)c3cc(Cl)ccc3sc12` showed a growth of 98.5%.
`C=CC(=O)Nc1cccc(Oc2nccc(Nc3nnc(-c4ccc(Br)cc4)s3)n2)c1` gave a growth of 97.5%.
